Among the test systems are SR leukemia; RPMI-8226 leukemia; OVCAR-8 ovarian; OVCAR-4 ovarian; SK-OV-3 ovarian; IGROV1 ovarian; OVCAR-3 ovarian; HS 578T breast; NCI/ADR-RES ovarian; OVCAR-5 ovarian.
Common to all, as to assay: NCI-60 one-dose screen, 48 h (100 = growth as untreated, 0 = no growth, -100 = all killed)
What all share (conditions): 10 µM unless noted

Each structure is given as a SMILES string. This is part of a sample that, as a whole, favours compounds with a hit. Of some 83,000 tested, about 20% had one in any assay.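 Values shown are percent growth following 48 h exposure of cells in 96-well plates to a single concentration of compound; below 10 was considered active.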 A number with no mark means an inactive call. Active and inactive are the calls of the source.

With `Oc1ccc(Cl)cc1Cc1cc(Cl)ccc1O`, the growth in the experiment with SR leukemia is 81.4%; in the experiment on RPMI-8226 leukemia, -1.2% (active); with OVCAR-8 ovarian, 20.9%; in the experiment with OVCAR-4 ovarian it was 38.7%; in the experiment with SK-OV-3 ovarian it was 84.8%; in the experiment with IGROV1 ovarian, 41.1%. Also, the growth in the experiment on OVCAR-3 ovarian was 9.92% (active); in the experiment with HS 578T breast, 34.2%; in the experiment on NCI/ADR-RES ovarian it was 4.47% (active).

On to `Cc1cc(N/N=C/c2ccccn2)nc2ccccc12`, for which the growth in the experiment on SR leukemia is 11.5%; in the experiment with RPMI-8226 leukemia it was 13.7%; in the experiment with OVCAR-8 ovarian it was 6.78% (active); in the experiment on OVCAR-4 ovarian it was 16.4%; in the experiment with SK-OV-3 ovarian, 31.6%; in the experiment on IGROV1 ovarian, 2.45% (active). Further, the growth in the experiment with OVCAR-3 ovarian is 28.6%; in the experiment on HS 578T breast it was 74.8%; in the experiment on NCI/ADR-RES ovarian, 7.9% (active).

As to `CCN1CCCC(Nc2cc(C)nc(/N=C(/N)Nc3ccc(Cl)c(Cl)c3)n2)C1` (configuration not stated), the growth with SR leukemia was -60.3% (active); with RPMI-8226 leukemia, -31.6% (active); in the experiment with OVCAR-8 ovarian, -21.5% (active); with OVCAR-4 ovarian, -17.3% (active); with SK-OV-3 ovarian, 6.57% (active); with IGROV1 ovarian it was 14.5%. Also, the growth in the experiment with OVCAR-3 ovarian is -49% (active); in the experiment on HS 578T breast, -37.8% (active); in the experiment on NCI/ADR-RES ovarian, 17.2%.

For `COc1ccc(C(OCC2OC(n3ccc(NC(=O)c4ccccc4)nc3=O)C(O)C2O)(c2ccccc2)c2ccccc2)cc1` (configuration not stated), the growth with SR leukemia is 12.4%; in the experiment on RPMI-8226 leukemia, 3.08% (active); in the experiment with OVCAR-8 ovarian, 29%; with OVCAR-4 ovarian, 25.9%; in the experiment with SK-OV-3 ovarian, 75.1%; in the experiment on IGROV1 ovarian, 33.7%. The values for the growth in the experiment with OVCAR-3 ovarian, in the experiment with HS 578T breast and in the experiment with NCI/ADR-RES ovarian were 45.6%, 61.7% and 38.1%, respectively.

`Cn1c(-c2ccccc2)c(/C=C/C2=[N+](C)c3ccccc3C2(C)C)c2ccccc21`: the growth in the experiment with SR leukemia was 9.26% (active); with RPMI-8226 leukemia, -1.71% (active); in the experiment with OVCAR-8 ovarian, 2.16% (active); with OVCAR-4 ovarian, 12.2%; in the experiment with SK-OV-3 ovarian, -9.3% (active); in the experiment with IGROV1 ovarian, 33.9%. Moreover, the values for the growth in the experiment with OVCAR-3 ovarian, with HS 578T breast and in the experiment with NCI/ADR-RES ovarian were 6.26% (active), 11% and 86.8%, respectively.

On to `CN=C(N)N/N=C(\C)c1ccc2c(c1)Cc1ccccc1-2`, for which the growth was -62.4% (active) in the experiment on SR leukemia; -20.7% (active) in the experiment with RPMI-8226 leukemia; -66.9% (active) in the experiment on OVCAR-8 ovarian; -69.1% (active) in the experiment with OVCAR-5 ovarian; -74.8% (active) in the experiment on SK-OV-3 ovarian; 20.5% in the experiment with IGROV1 ovarian. For the same compound, the growth in the experiment on OVCAR-3 ovarian is -88.1% (active); in the experiment with HS 578T breast it was -19.1% (active); in the experiment on NCI/ADR-RES ovarian, -29.7% (active).

`CC(=O)c1c(O)c(C)c(O)c2c1OC1=CC(=O)C(C(C)=O)C(=O)C12C` (configuration not stated): the growth with SR leukemia was 58%; with RPMI-8226 leukemia, 41.6%; in the experiment with OVCAR-8 ovarian, 92.7%; in the experiment on OVCAR-5 ovarian, 88.3%; in the experiment with SK-OV-3 ovarian, 98.8%; in the experiment with IGROV1 ovarian, 69.9%. Further, the growth with NCI/ADR-RES ovarian was 63.4%.

Regarding `CN(C)c1ccc(/C=C/c2ccnc3ccccc23)cc1`, the growth in the experiment with SR leukemia was 21%; with RPMI-8226 leukemia, 11.7%; with OVCAR-8 ovarian, 20.2%; in the experiment on OVCAR-5 ovarian, 84.4%; in the experiment on OVCAR-4 ovarian, 69.6%; in the experiment on OVCAR-3 ovarian, 45.1%. Further, the growth in the experiment on HS 578T breast is 53.5%; in the experiment on NCI/ADR-RES ovarian, 29.3%.

Regarding `Cc1ccc(N2C(=O)C=CC2=O)cc1`, the growth is 66% with SR leukemia; 98.8% with RPMI-8226 leukemia; 110% in the experiment on OVCAR-8 ovarian; 110% in the experiment with OVCAR-5 ovarian; 107% with OVCAR-4 ovarian; 118% with OVCAR-3 ovarian. In addition, in the experiment with NCI/ADR-RES ovarian, the growth is 104%.

Turning to `Cc1oc2c(C)c3oc(=O)cc(C)c3cc2c1CCl`, the growth was -10% (active) in the experiment with SR leukemia; 54.4% with RPMI-8226 leukemia; 87.1% in the experiment on OVCAR-8 ovarian; 77.3% in the experiment with OVCAR-5 ovarian; 89.1% in the experiment on SK-OV-3 ovarian; 94.3% with IGROV1 ovarian. The growth was 61.6% with OVCAR-3 ovarian, 77.6% in the experiment with HS 578T breast and 83.7% in the experiment on NCI/ADR-RES ovarian.

As to `N#Cc1c2ccccc2nc2ccccc12`, the growth with SR leukemia was 103%; in the experiment with RPMI-8226 leukemia, 99.3%; with OVCAR-8 ovarian, 93.9%; in the experiment with OVCAR-4 ovarian it was 83.2%; in the experiment with SK-OV-3 ovarian, 116%; in the experiment on IGROV1 ovarian it was 108%. The growth in the experiment with OVCAR-3 ovarian was 110%; in the experiment with HS 578T breast it was 103%; in the experiment with NCI/ADR-RES ovarian, 100%.

As for `Nc1nc(N)c2cc(Sc3cccc(C(F)(F)F)c3)ccc2n1`, the growth with SR leukemia is -27.1% (active); in the experiment with RPMI-8226 leukemia, 5.83% (active); in the experiment with OVCAR-8 ovarian, 31%; with OVCAR-5 ovarian, 45.1%; in the experiment on SK-OV-3 ovarian, 63.9%; in the experiment with IGROV1 ovarian it was 21.9%. Moreover, the values for the growth in the experiment on OVCAR-3 ovarian, in the experiment with HS 578T breast and with NCI/ADR-RES ovarian were 25.4%, 40.4% and 17.7%, respectively.

Take `N#CCc1cccc2ccccc12`: the growth with SR leukemia was 100%; in the experiment on RPMI-8226 leukemia, 103%; in the experiment with OVCAR-8 ovarian, 105%; in the experiment on OVCAR-5 ovarian, 110%; with IGROV1 ovarian it was 106%; with OVCAR-3 ovarian it was 120%. Further, the values for the growth in the experiment with HS 578T breast and with NCI/ADR-RES ovarian were 122% and 115%, respectively.

With `CCCCCCCCCCCC[n+]1ccc2ccccc2c1`, the growth in the experiment with SR leukemia is -29.7% (active); in the experiment with RPMI-8226 leukemia it was -53.7% (active); in the experiment with OVCAR-8 ovarian, -37% (active); in the experiment on OVCAR-4 ovarian it was -17.2% (active); with SK-OV-3 ovarian, -26.2% (active); in the experiment with IGROV1 ovarian, -51.9% (active). The growth with OVCAR-3 ovarian was -70.3% (active); with HS 578T breast it was 15.1%; in the experiment with NCI/ADR-RES ovarian it was 54.2%.

Consider `CN1CCC(c2ccccc2)(c2ccccc2)C(=O)C1`, for which the growth in the experiment with SR leukemia is 78.2%; in the experiment with RPMI-8226 leukemia, 41.7%; with OVCAR-8 ovarian, 95.9%; in the experiment with OVCAR-4 ovarian, 57%; in the experiment on SK-OV-3 ovarian it was 103%; in the experiment with IGROV1 ovarian, 89.8%. The results for the growth in the experiment on OVCAR-3 ovarian and in the experiment with NCI/ADR-RES ovarian were 68.7% and 73.9%, respectively.

On to `CC1=CC(=O)C=CC1(C)C(Cl)(Cl)Cl` (configuration not stated), for which the growth was 94.2% with SR leukemia; 104% in the experiment with RPMI-8226 leukemia; 90.3% in the experiment on OVCAR-8 ovarian; 114% with OVCAR-4 ovarian; 94.3% with SK-OV-3 ovarian; 100% with IGROV1 ovarian. Further, the growth with OVCAR-3 ovarian was 116%; in the experiment with HS 578T breast it was 93.1%; in the experiment with NCI/ADR-RES ovarian, 102%.
